Compound activity as filed in PubChem BioAssay.
Only some compounds are listed: those with a hit (about 2.4% of all), similar ones and a draw of the others.
POLI inh – qHTS for Inhibitors of Polymerase Iota. DNA polymerase iota (Homo sapiens), Q9UNA4. Pol iota fluorescent replication assay, 10 min. Potency, µM (series often up to 115 µM), without a hit: at the top dose activity, negative = inhibition, usual class: inhibitors. actives 1% (n = 390,000)
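Pol iota at 10 nM preincubated 15 min with compounds at room temperature; reaction started with fluorescent substrate, 50 nM final. Fluorescence read kinetically at 0 and 10 min; buffer-only wells as negative control.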
Pol eta inh-1 – qHTS for Inhibitors of Polymerase Eta; DNA polymerase eta (Homo sapiens), Q9Y253; recombinant Pol eta, fluorescent DNA replication assay; Potency, µM (series often up to 114 µM), inactives show at the highest dose activity change, negative = inhibition, usual class: inhibitors; actives 1.2% (n = 390,000); AID 588591, 2011; also: % is scaled to controls: 0 for no effect and ±100 for the full control effect
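Fluorescent replication assay: 50 nM final substrate added after a 15 min room-temperature compound preincubation with 10 nM enzyme. Signal taken at 0 min and again at 10 min.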
L3MBTL1 block – qHTS Assay for the Inhibitors of L3MBTL1 | Lethal(3)malignant brain tumor-like protein 1 (Homo sapiens), Q9Y468 | AlphaScreen L3MBTL1–H3K9me1 peptide binding | Potency, µM (series often up to 57.1 µM), inactives show at the highest dose activity, negative = inhibition, actives largely listed as inhibitors | actives 0.66% (n = 230,000) | AID 485360, 2010; also: % is scaled to controls: 0 for no effect and ±100 for the full control effect; nearly all actives have a fitted effect of over 60% in size
Target sequence (Q9Y468 whole entry, looked up): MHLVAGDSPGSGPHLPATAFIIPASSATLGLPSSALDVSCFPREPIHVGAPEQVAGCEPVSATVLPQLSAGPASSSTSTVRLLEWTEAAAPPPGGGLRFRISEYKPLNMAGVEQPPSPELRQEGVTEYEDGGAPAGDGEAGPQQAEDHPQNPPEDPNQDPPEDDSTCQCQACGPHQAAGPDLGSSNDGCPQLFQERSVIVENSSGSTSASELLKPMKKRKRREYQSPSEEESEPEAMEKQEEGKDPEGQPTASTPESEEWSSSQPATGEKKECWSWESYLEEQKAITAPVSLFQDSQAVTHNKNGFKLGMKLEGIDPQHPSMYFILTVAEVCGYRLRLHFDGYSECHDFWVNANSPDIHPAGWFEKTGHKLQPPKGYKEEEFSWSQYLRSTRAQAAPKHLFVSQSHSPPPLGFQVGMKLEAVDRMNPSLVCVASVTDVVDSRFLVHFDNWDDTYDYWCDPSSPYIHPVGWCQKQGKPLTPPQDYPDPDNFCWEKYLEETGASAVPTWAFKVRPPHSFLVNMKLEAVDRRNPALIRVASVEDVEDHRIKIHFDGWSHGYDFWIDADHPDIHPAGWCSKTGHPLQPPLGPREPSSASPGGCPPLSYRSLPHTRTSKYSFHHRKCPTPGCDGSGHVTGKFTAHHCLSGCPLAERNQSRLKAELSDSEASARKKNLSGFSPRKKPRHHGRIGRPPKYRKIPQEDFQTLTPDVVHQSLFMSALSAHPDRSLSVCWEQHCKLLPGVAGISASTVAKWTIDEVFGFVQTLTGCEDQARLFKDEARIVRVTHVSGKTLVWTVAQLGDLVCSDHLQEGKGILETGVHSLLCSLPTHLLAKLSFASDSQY
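First, the protein-peptide complex forms for 30 min at room temperature (L3MBTL1 50 nM, biotinylated H3K9me1 peptide 75 nM). Next, compounds are pin-transferred and incubated 30 min. Finally, AlphaScreen beads are added and read after 30 min.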
Pol kappa inh-1 – qHTS for Inhibitors of Polymerase Kappa | DNA polymerase kappa (Homo sapiens), Q9UBT6 | purified Pol kappa, fluorescent DNA synthesis assay, 10 min | Potency, µM (top dose mostly 107 µM), without a hit: at the highest dose activity, negative = inhibition, most hits filed as inhibitors | actives 0.53% (n = 400,000); also: % is scaled to controls: 0 for no effect and ±100 for the full control effect
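Activity was followed as the change in fluorescence between reads at 0 and 10 min after starting the reaction with 50 nM substrate. Beforehand, 10 nM polymerase had been preincubated with compound for 15 min at room temperature.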
POLB inh – qHTS Assay for Inhibitors of DNA Polymerase Beta; P06746; Pol beta primer extension/strand displacement, fluorescence kinetic; Potency, µM (titrated, usually from 114 µM), inactives show top-dose activity change, negative = inhibition, usual class: inhibitors; actives 1.3% (n = 340,000); also: % is scaled to controls: 0 for no effect and ±100 for the full control effect
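Pol beta (10 nM) and compounds were preincubated 15 min at room temperature, then 50 nM substrate (final) started primer extension/strand displacement. Reads were taken at 0 and 10 min; concentration-response data were fitted to a four-parameter Hill equation.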
Pol kappa inh-2 – qHTS for Inhibitors of Polymerase Kappa: Confirmatory Assay for Cherry-picked Compounds; purified Pol-kappa, fluorescent strand-displacement substrate; actives 76% (n = 920); Potency, µM, actives largely listed as inhibitors; shares compounds with Pol eta inh-1
Pol eta inh-2 – qHTS for Inhibitors of Polymerase Eta: Confirmatory Assay for Cherry-picked Compounds; Pol eta primer extension, TAMRA/BHQ fluorescence, 10 min; actives 64% (n = 2,600); AID 720502, 2013; Potency, µM, most hits filed as inhibitors; shares compounds with Pol eta inh-1
Starred values were filed as active, the others as inactive; ? = inconclusive; . = no result given; [ ] = another dose, or the depositor's remark. Calls follow the shape of the dose curve; as a rule, active = well fitted curve in the direction sought with a large enough effect; inconclusive = small, poorly fitted or top-dose-only effect, or another doubt; inactive = no such curve, though single readings can be large; an effect the other way counts as inactive or inconclusive. Potency is read from the fitted curve at half-maximal effect.

SMILES	POLI inh	Pol eta inh-1	L3MBTL1 block	Pol kappa inh-1	POLB inh	Pol eta inh-2	others
O=C(O)c1cccc(N2C(=O)c3cccc4cccc(c34)C2=O)c1	66.4%	8.8%	3.5%	-6.1%	5.2%	.
O=C(O)/C=C/c1cccnc1	10.1%	-11.4%	8.7%	-28.8%	-23.5%	.
Cc1ccc(NC(=O)Cn2cc(S(=O)(=O)Cc3cccc(Cl)c3)c3ccccc32)cc1C	15.9%	-22.2%	.	-3.1%	-1.8%	.
O=C(O[C@H]1[C@H](Cc2ccccc2)NS(=O)(=O)[C@H]2CC3C=C[C@]12O3)c1ccc(Br)cc1	-1.6%	.	.	-16.1%	.	.
CCC(C)S(=O)(=O)c1oc(-c2cccs2)nc1S(=O)(=O)c1ccccc1 (configuration not stated)	?	-19.5%	.	-31.0%	7.0%	.
Cc1cccc(NC(=O)c2c(NC(=O)C(F)(F)F)sc3c2CCCCC3)c1	?	44.7µM*	.	-21.4%	?	.	Pol kappa inh-2=67*
CCOC(=O)c1sc(N=NC2=C(O)CCCC2=O)c(C(=O)OCC)c1C	?	79.4µM*	3.55µM*	?	8.91µM*	67.5*
CC(=O)C1=C(C)OC2(O)c3ccccc3C(=O)C12O (configuration not stated)	1µM*	79.4µM*	-9.0%	-9.8%	8.5%	?
Cc1ccc(-c2ccccc2NC(=O)CS(=O)CC(=O)Nc2ccc(C)c(Cl)c2)o1 (configuration not stated)	?	-2.1%	.	-18.1%	-2.6%	.
Cn1cc(S(=O)(=O)N2CCCC2)cc1C(=O)O	?	22.4µM*	-29.0%	-24.2%	.	.	Pol kappa inh-2=?
CCc1ccc(NC(=O)c2ccc(Cn3nc(N4CCN(c5ccccc5)CC4)ccc3=O)o2)cc1	?	20µM*	.	-26.8%	?	?	Pol kappa inh-2=?
COc1cc(-c2oc3cc(O)cc(O)c3c(=O)c2O[C@@H]2O[C@H](CO)[C@@H](O)[C@H](O)[C@H]2O)cc(OC)c1O	.	.	.	-7.4%[60.1 µM]	.	.
O=C(C=C1SCCS1)/C=C/c1ccco1	35.5µM*	17.8µM*	?	?	22.4µM*	?
COc1cc(/C=C/c2ccc3cccc([N+](=O)[O-])c3n2)ccc1OCC(=O)O	?	20µM*	-15.2%	?	?	75.7*	Pol kappa inh-2=?
COc1cc(/C=C2/C(C)=C(C#N)c3nc(N)c(C#N)c(C)c32)ccc1OCC(=O)O	?	17.8µM*	?	89.1µM*	?	30.1*
Cc1ccccc1NC(=O)c1c(NC(=O)C(F)(F)F)sc2c1CCCCC2	10.1%	-28.7%	.	-3.7%	?	.
Cc1c(C(=O)O)c(O)cc2c1C(=O)c1c(O)c([C@@H]3O[C@H](CO)[C@@H](O)[C@H](O)[C@H]3O)c(O)c(O)c1C2=O	?	?	10µM*	50.1µM*	.	?	Pol kappa inh-2=42.3*
COc1ccc(-c2ccc(=O)n(CC(=O)Nc3ccc4c(c3)OCCO4)n2)cc1	?	6.3%	15.9%	0.6%	-11.0%	.
Cc1ccc(OCCC(=O)O)cc1	?	56.2µM*	?	?	-1.0%	?
C#CCN(C[C@@H]1[C@@H](OC(=O)NCC2CCCCC2)[C@@H](OC(=O)NCC2CCCCC2)Cn2c(=O)n(CCCCCC)c(=O)n21)S(=O)(=O)c1ccc(C)cc1	.	-13.3%	.	.	.	.
O=C1c2cccc3c([N+](=O)[O-])ccc(c23)C(=O)N1Cc1cccnc1	?	?	?	-10.2%	15.8µM*	?
COc1ccc(OCc2cc(C(=O)NCCN3CCCc4ccccc43)no2)c(Cl)c1	-6.2%	-24.8%	.	-5.5%	0.8%	.
O=C(Oc1cccc([N+](=O)[O-])c1)c1ccc2c(=O)n3c(nc2c1)CCC3	39.8µM*	28.2µM*	?	?	.	75.7*
CCN(CC)CCN(C)c1ccc(/C=C/c2ccnc3ccccc23)cc1	-11.1%	.	.	-3.4%	.	.
Cc1ccc(NC(=O)CCC(=O)c2ccc(Cl)s2)nc1	?	39.8µM*	-6.7%	?	.	.	Pol kappa inh-2=?
SMILES	POLI inh	Pol eta inh-1	L3MBTL1 block	Pol kappa inh-1	POLB inh	Pol eta inh-2	others
CCCCCNS(=O)(=O)c1ccc(N2CCCCS2(=O)=O)cc1	24.1%	-8.2%	.	-4.2%[60.1 µM]	5.2%	.
O=C(Nc1cccc(Cl)c1)c1c(NC(=O)C(F)(F)F)sc2c1CCCC2	?	25.1µM*	.	-32.3%	?	?
O=C(Nc1sc2c(c1C(=O)O)CCC2)C(=O)N1CCOCC1	?	20µM*	.	-7.1%	?	?
C#CCN(C[C@H]1[C@H](OC(=O)Nc2c(C)noc2C)[C@H](OC(=O)Nc2c(C)noc2C)C[C@H]2C(=O)N(c3ccccc3)C(=O)[C@@H]12)S(=O)(=O)c1ccc(C)cc1	.	-12.9%	.	.	.	.
Cc1c(C#N)c(O)[nH]c(=O)c1N=Nc1ccc(S(N)(=O)=O)cc1	?	25.1µM*	.	-41.3%	7.2%	84.9*	Pol kappa inh-2=?
Cc1ccc(CNC(=O)NC2COc3ccccc3C2)cc1 (configuration not stated)	5.8%	-7.9%	.	-1.9%[60.1 µM]	-24.1%	.
O=C(NCc1ccco1)c1ccc(S(=O)(=O)N2CCCCC2)cc1	-11.9%	-3.6%	2.0%	-6.8%	3.1%	.
CC1=C(C(=O)N2CCOCC2)C(c2ccc(O)cc2)NC(=S)N1 (configuration not stated)	14.2%	-12.2%	-3.3%	-7.1%	3.9%	.
Cc1ccc(C(=O)O)cc1Nc1nc2ccccc2n2nnnc12	0.1%	-21.4%	.	0.0%	-7.2%	.
CCOc1ccccc1/C=C\c1nc(O)c([N+](=O)[O-])c(=O)[nH]1	-17.0%	?	.	-15.8%	-9.8%	.
N#C/C(=C\c1cccnc1)C(=O)Nc1ccccc1[N+](=O)[O-]	-27.8%	31.6µM*	.	-31.5%	-13.5%	75.7*	Pol kappa inh-2=?
Cn1c2ccccc2c2cc(/C=N/NC(=O)c3ccccc3F)ccc21	?	-8.7%	.	-1.6%	16.3%	.
